The panel holds about 79,000 compounds, 15% with a hit somewhere; the sample as a whole holds those more often. Cut-off read from the data, not from the text of the source: active = growth inhibition above about 70%; inactive = the rest. Where a SMILES comes first, the peptide text is derived from it. The star is where a group is joined. Boc = CC(C)(C)OC(=O)*
Experiments:
[1] = NCI Yeast Anticancer Drug Screen. Data for the rad50 strain (AID 155);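 note: 0% = growth of vehicle-only cultures of the same strain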; conditions: S. cerevisiae rad50 strain growth inhibition; at 50.0 µM; active compounds read high
Procedure, shortened: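 A DNA repair-deficient yeast mutant serves as the test organism; compound-induced growth inhibition is calculated against vehicle-treated cells.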

[2] = NCI Yeast Anticancer Drug Screen. Data for the mec2-1 strain (AID 157); conditions: S. cerevisiae mec2-1 strain, at 50.0 µM, active compounds read high
Procedure, shortened: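 Compounds were applied to mec2-1 yeast cells. Their growth was then compared with that of vehicle-treated cultures to give growth inhibition.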

[3] = NCI Yeast Anticancer Drug Screen. Data for the sgs1 mgt1 strain (AID 161);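 note: 0% = growth of cultures given vehicle only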; conditions: S. cerevisiae sgs1 mgt1 strain, at 50.0 µM, active compounds read high
Procedure, shortened: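 Yeast cells carrying a defined DNA-repair defect were exposed to test compounds. Growth inhibition was measured relative to vehicle-treated controls.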

[4] = NCI Yeast Anticancer Drug Screen. Data for the cln2 rad14 strain (AID 165);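 note: 0% = growth equal to vehicle treated cultures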; conditions: S. cerevisiae cln2 rad14 strain, at 50.0 µM, active compounds read high
Procedure, shortened: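 Strain: cln2 rad14 yeast, altered in cell cycle control and DNA damage repair. Read-out: growth inhibition vs vehicle.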

[5] = NCI Yeast Anticancer Drug Screen. Data for the bub3 strain (AID 167); conditions: S. cerevisiae bub3 mutant strain, at 50.0 µM, active compounds read high
Procedure, shortened: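 Inhibition values come from growth of compound-treated mutant yeast normalised to vehicle-treated controls.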

[6] = NCI Yeast Anticancer Drug Screen. Data for the mlh1 rad18 strain (AID 175); conditions: S. cerevisiae mlh1 rad18 strain growth inhibition; at 50.0 µM; active compounds read high
Procedure, shortened: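 A repair-deficient yeast strain is exposed to test compound, and growth is scored relative to vehicle-treated controls.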

Measured: growth inhibition

COc1ccc2c(c1)c1ccc3c(c1n2C)C(=O)C=CC3=O
inactive: [1] 8.4% | [2] -1.6% | [3] 43% | [4] 11% | [5] 4.8% | [6] 15.7%

O=c1[nH]c(=O)n(C2CC3OCC3O2)cc1F (stereo not given)
inactive: [1] -14.2% | [2] 35.7% | [3] -9.05% | [4] 20.1% | [5] -13.5% | [6] 11.2%

CC(=O)OCC(OC(C)=O)C(OC(C)=O)C(/C=C/N=[N+]([O-])c1ccccc1)OC(C)=O (stereo not given)
inactive: [1] 49% | [2] 31.5% | [3] 45.5% | [4] 42.6% | [5] 48.6% | [6] 44.9%

S=C1N(c2ccc(Br)cc2)C2=Nc3ccccc3SC(=C2N=Nc2ccccc2)N1c1ccc(Cl)cc1
inactive: [1] -13.6% | [2] 20.9% | [3] -8.8% | [4] 14.5% | [5] -1.15% | [6] -3%

Cc1ccc(C2=Nn3c(nc4sc5c(c4c3=O)CCCC5)SC2)cc1
inactive: [1] -25.7% | [2] -19.4% | [3] -39.1% | [4] -5.9% | [5] -27.4% | [6] -21.8%

COC1=C(OC)CCC(/C(C#N)=C/c2ccc(OC)c(OC)c2)=C1
inactive: [1] 18.8% | [2] -3.45% | [3] -10% | [4] -11.8% | [5] -0.9% | [6] 25.4%

Cc1cc(C)c(C(=O)OCCN(C)C)c(C)c1
inactive: [1] 10.8% | [2] 2% | [3] 9.9% | [4] -5.25% | [5] 0.5% | [6] -0.6%

COc1ccc(NC(=O)C2C(=O)N(c3ccc(OC)cc3)C(=O)/C2=N\N)cc1 (stereo not given)
inactive: [1] 11.6% | [2] -19.4% | [3] -2.9% | [4] -57.6% | [5] 19.4% | [6] 3.35%

N#C/C(=N\NC(=O)c1ccncc1)c1ccc(Cl)cc1
inactive: [1] -3% | [2] 3.6% | [3] 3.75% | [4] -30.2% | [5] -9.75% | [6] 4.65%

CC1CC[N-]CC1.CC1CC[N-]CC1.[Cl][Pt+2][Cl]
inactive: [1] -19.9% | [2] -6.7% | [3] -17.6% | [4] -34% | [5] -2.2% | [6] 5.8%

CN(C)CCNC(=O)Cn1cc([N+](=O)[O-])c(=O)c2ccccc21
inactive: [1] -12.9% | [2] -13.1% | [3] -8.8% | [4] 18.9% | [5] -7.2% | [6] -31.1%

CC1CC[C@@]23CCC4(C)[C@@](C=CC5[C@@]6(C)CCC(=O)C(C)(C)C6CC[C@]54C)(OC2=O)[C@@H]3[C@H]1C (stereo not given in full)
inactive: [1] -14.8% | [2] -17.6% | [3] -14.7% | [4] -15.1% | [5] -14.5% | [6] -8.15%

Cc1cccc(C)c1NC(=O)/C(Cc1nc2ccc([N+](=O)[O-])cc2[nH]c1=O)=N\NC(N)=O
inactive: [1] 55.4% | [2] 50.6% | [3] 30.9% | [4] 8.85% | [5] 66.5% | [6] 41.4%

O=C(NC1C(=O)NNC1c1cccc([N+](=O)[O-])c1)c1ccccc1 (stereo not given)
inactive: [1] -37.5% | [2] -26.1% | [3] 2.85% | [4] -10.6% | [5] 11.9% | [6] 0.55%

C/C=C1\CN2CCc3c([nH]c4ccccc34)C2CC1CCO (stereo not given)
inactive: [1] -16.8% | [2] -10.9% | [3] -5.4% | [4] 12.7% | [5] -26.7% | [6] -24.9%

CCCCOc1ccc(C=Nc2ccc(C)cc2)cc1
inactive: [1] -6.15% | [2] -6.2% | [3] -2.45% | [4] -8.5% | [5] 7.3% | [6] -20.7%

Cc1cc2nc(-c3cc4cc(Cl)cc(Cl)c4oc3=O)[nH]c2cc1C
inactive: [1] 10.6% | [2] 17.8% | [3] 2.7% | [4] -5.4% | [5] 17.2% | [6] -0.4%

CCCCCCCCCCCCCCCCCC(C)O (stereo not given)
inactive: [1] -8.7% | [2] -13.2% | [3] -1.05% | [4] 1.85% | [5] -10.4% | [6] -10.8%

CSC1C(=O)Nc2ccc([N+](=O)[O-])cc21 (stereo not given)
inactive: [1] -11.6% | [2] -12.7% | [3] 0.45% | [4] -19.3% | [5] -39.7% | [6] -0.8%

CCN(CC)C(=S)Oc1cc(C)nc(SCC(=O)c2ccc(Cl)cc2)n1
inactive: [1] 22.6% | [2] -18.8% | [3] 41.2% | [4] 29.2% | [5] 30.8% | [6] 28.4%

OC1OCC(COc2ccc(Cl)cc2)OC1O (stereo not given)
inactive: [1] -17.6% | [2] -9.05% | [3] -12.2% | [4] 1.25% | [5] -36.7% | [6] 18.9%

O=[N+]([O-])c1ccc(C2=Nc3ccccc3S(=O)C(c3ccccc3)C2)cc1 (stereo not given)
inactive: [1] 5.3% | [2] -27.3% | [3] 19.9% | [4] 3.45% | [5] 10.7% | [6] 20.6%

COC(=O)C(CCc1ccccc1[N+](=O)[O-])C(=O)OC
inactive: [1] 38.6% | [2] 10.8% | [3] 11.7% | [4] -4.45% | [5] 43% | [6] 34.1%

Cc1ccccc1OS(=O)(=O)c1ccc(Br)cc1
inactive: [1] -4.2% | [2] 13.8% | [3] -4.15% | [4] -107% | [5] 24.8% | [6] -15.8%

COC(=O)C(Cc1ccccc1)NC(=O)C(Cc1ccccc1)NC(=O)OC(C)(C)C (stereo not drawn) (Boc-Phe-Phe-OMe; configuration not given here)
inactive: [1] -7.05% | [2] -4.3% | [3] -18.9% | [4] -51% | [5] 0.15% | [6] -6.4%

CC(=O)C=NCC(=O)O
inactive: [1] -2.45% | [2] -3.4% | [3] -32.2% | [4] -24.8% | [5] -26.6% | [6] -8.8%

CCO/C=C\C(OCC)OCC
inactive: [1] 3.55% | [2] -8.95% | [3] 3.1% | [4] -15.2% | [5] 18.2% | [6] -0.6%

NC(C(=O)O)C(SCc1ccccc1)c1cccc(O)c1 (stereo not given)
inactive: [1] -3.2% | [2] 14.3% | [3] 18.7% | [4] -26.4% | [5] -1.3% | [6] -0.7%

c1csc(C2Nc3ccccc3N2)c1
inactive: [1] 17.6% | [2] -4.1% | [3] 25.6% | [4] 15.2% | [5] 0.5% | [6] 20.4%

COc1cc(OC)c(NC(N)=O)cc1Cl
inactive: [1] 2.3% | [2] -35% | [3] 3.55% | [4] 9.75% | [5] 5.75% | [6] -15.8%

Fc1ccc(Oc2nc3ccccc3nc2-c2ccccc2)cc1
inactive: [1] -3.35% | [2] 4.5% | [3] -2.15% | [4] 5.55% | [5] -9.4% | [6] 25.7%

CC(C)(C)c1ccnc(C(O)(C(F)(F)F)C(F)(F)F)c1
inactive: [1] -3.4% | [2] -12.2% | [3] -12.2% | [4] -43.8% | [5] -7.75% | [6] -12.4%

CC(=O)C1C(=O)C(=O)N(c2ccccc2C)C1=O (stereo not given)
inactive: [1] -25.6% | [2] -20.6% | [3] -13.8% | [4] 9.45% | [5] -24.9% | [6] -25.4%

COc1ccc(OC)c(NC(C)=O)c1
inactive: [1] -30.4% | [2] -12.2% | [3] -16.3% | [4] -3.05% | [5] -24.4% | [6] -8.55%

CC1(O)CC(C(F)(F)F)(C(F)(F)F)OC1=O (stereo not given)
inactive: [1] -20.9% | [2] -42.7% | [3] -7.75% | [4] -28.9% | [5] -2.25% | [6] -13.9%

Nc1ncnc2c1ncn2-c1ccccc1Cl
inactive: [1] 4.6% | [2] 8.35% | [3] -4.95% | [4] -1.4% | [5] 0.75% | [6] 3.1%

CC(=O)C1CCC2C3CC=C4CC(O)CCC4(C)C3CCC12C (stereo not given)
inactive: [1] 26.4% | [2] 18.4% | [3] 23.8% | [4] 45.3% | [5] 37% | [6] 46.6%

CCO/N=C(/CNC(=O)Oc1ccccc1)c1ccccc1
inactive: [1] 3.15% | [2] 0.75% | [3] -4.05% | [4] 28% | [5] 37.4% | [6] 9.45%

O=C1CC2CC(=O)C(S(=O)c3ccccc3)C2C1 (stereo not given)
inactive: [1] 6.25% | [2] 11.7% | [3] 20.1% | [4] 3.35% | [5] -1.6% | [6] 18.6%

COc1cc2oc(=O)ccc2cc1[C@@H]1OC(=O)[C@@]2(C)O[C@@H]12
inactive: [1] -0.75% | [2] -6.3% | [3] -1.35% | [4] -35.7% | [5] 3.35% | [6] -2.85%

Source: PubChem BioAssay (NCI)
